High-throughput results from PubChem BioAssay.
Most compounds without a hit are left out; they make up all but 2.7% or so of the library.
F508del corr = F508del CFTR correction, initial screen, CFBE line, single point. CFBE cells, YFP halide quenching; stimulated with forskolin plus potentiator P3; % fluorescence drop versus neutral controls. activity (quench increase), % at 7.58 µM. actives 0.36% (n = 350,000);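 active = mean added fluorescence quench of at least 8% versus neutral control, with both replicates also reaching 8%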;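 note: cells transiently co-express mutant CFTR-F508del with the halide-sensitive YFP; corrector assay measuring rescue of mutant channel to the surface after 24 h compound exposure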
NRP1-CendR mod = modulators of CendR peptide binding to NRP-1, primary screen, biochemical, fluorescence polarization, uHTS | Neuropilin-1 (Homo sapiens), O14786 | FAM-RPARPAR peptide binding to NRP-1 | inhibition, % at 25 µM | actives 0.85% (n = 360,000);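 active = inhibition or corrected inhibition above about 18%, plus a signal ratio from 0.5 to 1.5, limit read from the data, passing the limit was not always enough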
Target sequence (O14786 whole entry, looked up): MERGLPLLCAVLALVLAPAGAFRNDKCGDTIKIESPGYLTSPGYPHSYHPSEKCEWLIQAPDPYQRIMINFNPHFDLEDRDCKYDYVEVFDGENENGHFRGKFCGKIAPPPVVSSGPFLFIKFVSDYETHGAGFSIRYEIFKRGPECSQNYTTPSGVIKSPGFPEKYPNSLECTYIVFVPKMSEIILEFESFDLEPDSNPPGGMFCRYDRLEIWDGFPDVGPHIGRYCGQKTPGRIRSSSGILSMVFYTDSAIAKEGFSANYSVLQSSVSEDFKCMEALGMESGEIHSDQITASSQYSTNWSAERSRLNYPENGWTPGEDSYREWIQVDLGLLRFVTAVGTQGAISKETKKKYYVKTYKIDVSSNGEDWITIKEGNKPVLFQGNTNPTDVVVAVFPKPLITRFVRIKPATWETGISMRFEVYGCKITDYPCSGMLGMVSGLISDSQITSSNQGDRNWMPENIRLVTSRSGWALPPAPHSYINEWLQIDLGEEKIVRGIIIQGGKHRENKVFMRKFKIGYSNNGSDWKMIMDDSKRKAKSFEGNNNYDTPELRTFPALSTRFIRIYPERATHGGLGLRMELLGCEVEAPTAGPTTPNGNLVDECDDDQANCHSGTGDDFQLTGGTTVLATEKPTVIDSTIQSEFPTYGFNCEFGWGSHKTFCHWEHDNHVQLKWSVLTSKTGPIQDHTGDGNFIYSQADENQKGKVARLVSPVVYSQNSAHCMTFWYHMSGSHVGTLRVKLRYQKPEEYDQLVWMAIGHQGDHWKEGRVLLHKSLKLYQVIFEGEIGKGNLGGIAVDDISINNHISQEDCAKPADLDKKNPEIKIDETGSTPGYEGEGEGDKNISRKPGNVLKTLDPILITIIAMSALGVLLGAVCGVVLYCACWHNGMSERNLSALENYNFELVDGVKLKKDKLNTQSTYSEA
SKN-1 inh = suppressors of acrylamide-induced Pgst-4::GFP reporter in worms, primary screen, SKN-1 inhibitor project, whole organism, uHTS, GFP/RFP fluorescence ratio, strain VP596. inhibition, % at 21.8 µM. actives 0.49% (n = 360,000). C. elegans VP596 Pgst-4::GFP/RFP ratio, 24 h;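 active = interference check ratio from 0.5 to 1.5 plus GFP to RFP signal ratio inhibition reaching or exceeding a fixed threshold, cut at about 30% in these data, passing the limit was not always enough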
ATG4B inhibitor = ATG4B protease inhibitors, primary screen, biochemical, fluorescence, uHTS; inhibition, % at 8.33 µM; actives 0.51% (n = 340,000); ATG4B cleavage of LC3-PLA2, NBD-HPC fluorescence, 1 h; in the data active = inhibition above about 40%
MPTP block = mitochondrial permeability transition pore inhibitors, primary screen, biochemical, isolated mouse mitochondria, absorbance. actives 1.4% (n = 360,000). inhibition, % at 10 µM. Ca2+ swelling absorbance, 30 min;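 active = inhibition of 50% or more, scaled per plate between neutral and stimulator controls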;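 note: 0% = DMSO wells given calcium and 100% = 1 mM EGTA wells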
Numbers without * were called inactive; / = no result shown.

SMILES	F508del corr	NRP1-CendR mod	SKN-1 inh	ATG4B inhibitor	MPTP block
CCn1c(SC(C)C(=O)NC2CCCc3ccccc32)nnc1-c1cccs1 (stereo not drawn)	/	34*	-23	-4	3
CCN1[C@@H]2c3ccc(-c4cccc(F)c4)c(=O)n3C[C@@H]2[C@@H](CO)[C@@H]1C(=O)N[C@H](C)c1ccccc1	-1	/	/	/	/
CC(=O)Nc1ccc(C(=O)Nc2cccc(S(=O)(=O)N(C)c3ccccc3)c2)cc1	1	26*	2	-8	-1
O=C(NCc1ccco1)C1CC(c2ccc(C(F)(F)F)cc2)=NO1 (stereo not drawn)	1	31*	7	-13	0
C[C@@H]1CCCCO[C@H](CN(C)CC2CCCCC2)[C@@H](C)CN([C@H](C)CO)C(=O)c2cc(NC(=O)Cc3ccccc3)ccc2O1	0	/	/	/	/
O=C1CC(Nc2ccccc2)C(=O)N1CCc1ccccc1 (stereo not drawn)	/	3	17	-4	-2
CC1(c2ccc(Cl)cc2)NC(=O)N(CN2CCOCC2)C1=O (stereo not drawn)	-2	6	37*	8	-1
COC(=O)C(C(=O)OC)c1ccccc1[N+](=O)[O-]	/	31*	-4	-4	3
Cc1ccc(C(=O)CCC(=O)OCC(=O)Nc2ccccc2SCC#N)cc1	-3	-10	2	-41	-2
Cc1cc[n+](-c2[nH]c(=O)sc2/C=N/NC([S-])=Nc2ccccc2)cc1C	/	35*	1	-6	1
C[C@@H]1CN([C@@H](C)CO)C(=O)c2cc(NC(=O)Cc3cn(C)c4ccccc34)ccc2O[C@@H]1CN(C)Cc1ccc(Cl)c(Cl)c1	4	/	/	/	/
CCCNC(=O)N[C@@H]1CC[C@H](CCn2cc(C3CCCCC3)nn2)O[C@@H]1CO	1	/	/	/	/
COC(=O)C(NNc1ccccc1)(NC(=O)c1ccc(F)cc1)C(F)(F)F (stereo not drawn)	/	-2	-11	-1	2
O=S(=O)(Cc1ccccc1)N1CCCCN2[C@H](C1)[C@@H](c1ccc(C#Cc3ccccc3)cc1)[C@@H]2CO	8.0*	/	/	/	/
Cc1ccc(C(=O)NNC(=O)CSc2nnc(C(C)C)n2C)cc1	1	20*	-3	-14	1
CC1CN(C(=S)Nc2ccc(F)cc2F)CC(C)O1 (stereo not drawn)	-3	26*	11	-5	-2
CCCC(=O)N1CC2(C1)CN(S(C)(=O)=O)[C@@H](CO)c1c2c2ccc(OC)cc2n1C	1	/	/	/	/
Cc1ccccc1-c1nc(CS(=O)CC(=O)NCc2ccc3c(c2)OCO3)c(C)o1 (stereo not drawn)	2	10	36*	-4	-1
Cc1noc(C)c1NC(=O)Nc1cccc2c1O[C@@H](CN(C)C(=O)NC(C)C)[C@H](C)CN([C@@H](C)CO)C2=O	4	/	/	/	/
COc1cccc(CN2[C@@H](CO)[C@H](c3ccccc3)C23CN(C(=O)C2CCCCC2)C3)c1	2	/	/	/	/
O=C(/C=C/[C@H]1O[C@@H](n2cnc3c(NC(=O)c4ccccc4)ncnc32)[C@H](O)[C@@H]1O)NCc1cccs1	-4	18*	5	/	-1
COc1ccc(N=C2C(=O)N3CCCc4cccc2c43)cc1	12*	-15	-1	-5	1
O=C(C[C@H]1CC[C@@H]2[C@H](COC[C@H](O)CN2C(=O)C2CCOCC2)O1)NCc1ccncc1	1	/	/	/	/
COCCN(C(=S)Nc1ccccc1C)C(C)c1cccs1 (stereo not drawn)	/	26*	-3	10	0
O=C(CCc1ccccc1)NC1CCSC1=O (stereo not drawn)	/	0	47*	-7	1
SMILES	F508del corr	NRP1-CendR mod	SKN-1 inh	ATG4B inhibitor	MPTP block
COC(=O)C1=C(C)N(Cc2ccc(C(F)(F)F)cc2)C(=NCc2ccc(C(F)(F)F)cc2)NC1c1cccc(F)c1 (stereo not drawn)	3	/	/	/	/
O=C(NC(=S)Nc1ccc(CN2CCCCC2)cc1)c1cc2ccccc2o1	0	2	73*	-3	14
CCCNC(=O)Nc1ccc2c(c1)C(=O)N(C)C[C@@H](OC)[C@@H](C)CN(S(C)(=O)=O)[C@H](C)CO2	0	/	/	/	/
CC(=O)Nc1ccc(C(=O)OCC(=O)NC(=O)NC(C)(C)C)cc1	/	0	45*	-9	-2
C[C@H](CO)N1C[C@H](C)[C@@H](CN(C)Cc2ccncc2)Oc2c(NC(=O)Nc3ccc(C(F)(F)F)cc3)cccc2C1=O	-2	/	/	/	/
c1ccn2cc(-c3ccc4c(c3)OCCO4)nc2c1	-5	0	38*	-2	-1
Cc1ccc(S(=O)(=O)N2CCC(=O)N(C(COCc3cccc(Cl)c3)C(C)C)CC2)cc1 (stereo not drawn)	4	6	2	-9	0
CCCNC(=O)C[C@@H]1CC[C@H]2[C@@H](COc3ccc(NC(=O)c4cccc(F)c4)cc3C(=O)N2C)O1	2	/	/	/	/
COc1ccc2c3c([nH]c2c1)[C@@H](CO)N(Cc1cccc(F)c1)CC31CCN(CC2CC2)CC1	-4	/	/	/	/
O=C(Nc1cccc(F)c1)N1CCCCN2[C@@H](CO)[C@H](c3ccc(C#Cc4ccccc4)cc3)[C@@H]2C1	8.9*	/	/	/	/
CCOc1cc(C(=O)NCCN2CCOCC2)cc(OCC)c1OCC	/	26*	0	4	5
CCOC(=O)Nc1nc(-c2ccc(F)cc2F)cs1	/	2	56*	0	1
CCC(=O)N1[C@H](C(=O)NC2CCC2)[C@@H](CO)[C@@H]2Cn3c(ccc(C4=CCCC4)c3=O)[C@@H]21	-1	/	/	/	/
COc1ccc(S(=O)(=O)N(C)C[C@H]2Oc3c(NS(=O)(=O)c4ccc(Cl)cc4)cccc3C(=O)N([C@@H](C)CO)C[C@H]2C)cc1	1	/	/	/	/
COc1cccc(/C=N/NC(=O)c2c(-c3ccccc3)noc2C)c1O	/	2	1	-5	-1
Fc1ccc(NC(=S)N/N=C/c2ccc(F)c(F)c2)cc1	-1	-4	0	-6	2
O=C(Nc1ccccc1F)Nc1cc(S(=O)(=O)N2CCOCC2)ccc1N1CCCC1	-4	-9	7	-8	0
O=C(CCn1c(=O)c2ccccc2n(CC(=O)NCCC2=CCCCC2)c1=O)NCc1ccco1	/	17	35*	-7	-2
S=C(Nc1ccccc1)Nc1ccccc1Br	-1	6	14	0	1
CC(C)CC#Cc1ccc2c(c1)O[C@@H](CN(C)C(=O)CN(C)C)[C@H](C)CN([C@@H](C)CO)S2(=O)=O	3	/	/	/	/
CCOC(=O)c1ccc2c(c1)nc(SCC(=O)c1cc3ccccc3o1)n2CC	/	-2	52*	-8	0
